Binding signal data for twelve sequences are collected here from publication PMC5700166.

Common to all, as to test: protein-binding microarray (PBM); PBM: ~300 nM protein, 6 mM HEPES pH 7.8, 80 mM KCl, 0.5 mM EDTA, 0.5 mM EGTA, 6% glycerol, 35 ng/ul poly-dIdC, 1% milk, 1 h, room temperature; Ap Aiptasia and Nv Nematostella (sea anemones) / Co Capsaspora / Aq Amphimedon (sponge) / Dm Drosophila / Hu human; RHD is the Rel homology domain; high values mean tight binding
Common to all, as to conditions: dsDNA, one strand shown

For one assay, the target named is T1, GST-Ap-NF-kB RHD (Exaiptasia pallida (Aiptasia), UniProt A0A913YAJ5 2-422).
T1 sequence: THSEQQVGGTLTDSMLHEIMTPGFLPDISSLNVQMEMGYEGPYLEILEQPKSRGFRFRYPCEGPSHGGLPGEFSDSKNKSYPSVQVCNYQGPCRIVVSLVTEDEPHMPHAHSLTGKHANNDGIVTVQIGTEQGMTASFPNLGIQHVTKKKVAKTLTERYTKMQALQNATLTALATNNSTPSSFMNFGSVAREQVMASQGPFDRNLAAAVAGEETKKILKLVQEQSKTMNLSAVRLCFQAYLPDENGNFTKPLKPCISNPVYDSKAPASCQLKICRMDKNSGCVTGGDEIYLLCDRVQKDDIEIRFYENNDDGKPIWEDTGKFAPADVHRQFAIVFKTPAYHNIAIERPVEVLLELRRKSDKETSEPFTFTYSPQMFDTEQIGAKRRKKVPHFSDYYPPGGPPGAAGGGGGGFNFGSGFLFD

In assay [1] the target is T2, GST-Nv-NF-kB (Cys allele) (Nematostella vectensis, UniProt E5G601 2-411).
T2 sequence: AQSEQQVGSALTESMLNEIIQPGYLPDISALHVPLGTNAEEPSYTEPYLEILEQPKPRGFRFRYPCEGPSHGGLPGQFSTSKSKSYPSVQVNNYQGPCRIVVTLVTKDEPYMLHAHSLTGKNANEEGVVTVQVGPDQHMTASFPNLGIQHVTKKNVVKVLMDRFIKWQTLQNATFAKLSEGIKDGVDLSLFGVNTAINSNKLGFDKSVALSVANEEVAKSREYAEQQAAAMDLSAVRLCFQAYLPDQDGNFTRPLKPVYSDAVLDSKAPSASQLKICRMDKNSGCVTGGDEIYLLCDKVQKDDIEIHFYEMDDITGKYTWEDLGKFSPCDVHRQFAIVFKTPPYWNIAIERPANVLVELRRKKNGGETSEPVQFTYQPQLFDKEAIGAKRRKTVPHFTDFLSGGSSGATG

Assay [2] deals with T3, GST-Nv-NF-kB (Ser allele) (Nematostella vectensis, UniProt A7UNT2 2-411).
T3 sequence: T2 sequence with Q21R, C66S, S207N, E215Q, V217A, E225K, A268E, D399E

For the next assay, the target named is T4, GST-Co-NF-kB (Capsaspora owczarzaki, UniProt F1ARL5 200-546).
T4 sequence: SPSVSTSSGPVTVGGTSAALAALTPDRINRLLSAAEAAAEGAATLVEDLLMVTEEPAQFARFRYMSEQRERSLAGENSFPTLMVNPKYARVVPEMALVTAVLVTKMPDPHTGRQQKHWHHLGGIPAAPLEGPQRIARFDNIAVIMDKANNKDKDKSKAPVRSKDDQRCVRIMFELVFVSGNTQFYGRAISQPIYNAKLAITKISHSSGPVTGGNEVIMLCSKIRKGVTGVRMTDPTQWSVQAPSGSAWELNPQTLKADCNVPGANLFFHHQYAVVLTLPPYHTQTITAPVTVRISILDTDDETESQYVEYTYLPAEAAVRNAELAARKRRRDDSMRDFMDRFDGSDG

A further assay deals with T5, GST-Dm-Relish (Drosophila melanogaster, UniProt Q94527 99-473).
T5 sequence: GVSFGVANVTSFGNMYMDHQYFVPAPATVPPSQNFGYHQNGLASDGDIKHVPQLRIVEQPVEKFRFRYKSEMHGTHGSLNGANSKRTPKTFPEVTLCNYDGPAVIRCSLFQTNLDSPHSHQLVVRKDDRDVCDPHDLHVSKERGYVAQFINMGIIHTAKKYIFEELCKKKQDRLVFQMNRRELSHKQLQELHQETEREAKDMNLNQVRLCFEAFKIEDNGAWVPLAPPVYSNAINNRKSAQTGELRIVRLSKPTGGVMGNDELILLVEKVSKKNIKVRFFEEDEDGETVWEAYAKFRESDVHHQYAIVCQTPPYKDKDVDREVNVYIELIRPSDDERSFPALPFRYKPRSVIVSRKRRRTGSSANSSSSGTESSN

The next assay deals with T6, GST-Aq-NF-kB (Amphimedon queenslandica, UniProt A9Y5G7 2-389).
T6 sequence: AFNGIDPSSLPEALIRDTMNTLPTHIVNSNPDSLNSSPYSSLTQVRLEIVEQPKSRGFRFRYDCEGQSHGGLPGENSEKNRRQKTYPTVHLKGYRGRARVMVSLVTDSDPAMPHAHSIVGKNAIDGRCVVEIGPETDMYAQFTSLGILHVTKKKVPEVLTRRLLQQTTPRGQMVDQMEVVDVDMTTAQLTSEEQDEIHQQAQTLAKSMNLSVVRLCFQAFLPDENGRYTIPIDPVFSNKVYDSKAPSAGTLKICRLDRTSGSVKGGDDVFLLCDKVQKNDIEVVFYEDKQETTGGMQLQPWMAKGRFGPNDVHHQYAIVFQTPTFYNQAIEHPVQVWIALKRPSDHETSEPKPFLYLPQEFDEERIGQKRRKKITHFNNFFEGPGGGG

For the next assay, the target named is GST-Hu-p50 (Homo sapiens, UniProt P19838 7-356).

Positions count from the first letter of the chain named.

GST-Hu-p50, sequence (P19838 7-356): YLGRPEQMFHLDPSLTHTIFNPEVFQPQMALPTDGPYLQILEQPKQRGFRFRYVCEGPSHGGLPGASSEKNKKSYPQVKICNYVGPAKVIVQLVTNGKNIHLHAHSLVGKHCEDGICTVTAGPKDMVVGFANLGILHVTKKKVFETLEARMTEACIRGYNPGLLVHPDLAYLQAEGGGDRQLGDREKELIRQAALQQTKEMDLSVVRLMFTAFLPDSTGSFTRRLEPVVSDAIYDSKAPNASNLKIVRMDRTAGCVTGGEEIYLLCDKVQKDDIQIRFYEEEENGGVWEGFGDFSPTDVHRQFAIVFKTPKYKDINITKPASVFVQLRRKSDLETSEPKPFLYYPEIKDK

For the sequence “CCGATTAACATCAGGGGGCTATATGATGTTAATCGGGTCTTGATTCGCTTGACGCTGCTG”, the binding signal turned out to be 3.62 z-score with GST-Ap-NF-kB RHD; 3.23 z-score in assay [1]; 2.2 z-score in assay [2]; 1.85 z-score in the assay with GST-Co-NF-kB; 2.75 z-score with GST-Dm-Relish; 3.69 z-score with GST-Aq-NF-kB. In the assay with GST-Hu-p50, the binding signal came out at 3.35 z-score.
As to “CCGATTAACATCAGGATACCCCCTGATGTTAATCGGGTCTTGATTCGCTTGACGCTGCTG”, the binding signal with GST-Ap-NF-kB RHD amounted to 7.7 z-score; in assay [1], 4.68 z-score; in assay [2], 4.35 z-score; in the assay with GST-Co-NF-kB, 4.59 z-score; with GST-Dm-Relish it was 5.79 z-score; with GST-Aq-NF-kB it was 6.35 z-score. The sequence also had a binding signal with GST-Hu-p50 of 5.02 z-score.
On to “CCGATTAACATCAAGGGACCCCCTGATGTTAATCGGGTCTTGATTCGCTTGACGCTGCTG”, for which the binding signal with GST-Ap-NF-kB RHD is 5.77 z-score; in assay [1] it was 3.16 z-score; in assay [2] it was 3.36 z-score; with GST-Co-NF-kB it was 2.03 z-score; with GST-Dm-Relish, 7.64 z-score; with GST-Aq-NF-kB, 4.72 z-score. In the assay with GST-Hu-p50, this sequence showed a binding signal of 3.57 z-score.
For the sequence “CCGATTAACATCAAAAATCCCCCTGATGTTAATCGGGTCTTGATTCGCTTGACGCTGCTG”, the binding signal was found to be 11.1 z-score with GST-Ap-NF-kB RHD; 11.4 z-score in assay [1]; 12.8 z-score in assay [2]; 8.5 z-score with GST-Co-NF-kB; 10.1 z-score with GST-Dm-Relish; 9.28 z-score with GST-Aq-NF-kB. Further, the binding signal with GST-Hu-p50 was 8.05 z-score.
With “CCGATTAACATCAGGGAAGTACCTGATGTTAATCGGGTCTTGATTCGCTTGACGCTGCTG”, the binding signal is 6.67 z-score in the assay with GST-Ap-NF-kB RHD; 7.36 z-score in assay [1]; 8.68 z-score in assay [2]; 1.93 z-score with GST-Co-NF-kB; 9.88 z-score with GST-Dm-Relish; 7.45 z-score with GST-Aq-NF-kB. The binding signal in the assay with GST-Hu-p50 stood at 5.92 z-score.
For “CCGATTAACATCAACGAAACCCCTGATGTTAATCGGGTCTTGATTCGCTTGACGCTGCTG”, the binding signal was found to be 3.65 z-score in the assay with GST-Ap-NF-kB RHD; 2.45 z-score in assay [1]; 2.84 z-score in assay [2]; 1.39 z-score with GST-Co-NF-kB; 4.41 z-score with GST-Dm-Relish; 2.77 z-score in the assay with GST-Aq-NF-kB. For the same sequence, in the assay with GST-Hu-p50, the binding signal was determined as 3.87 z-score.
Take “CCGATTAACATCAACGTCCCCCCTGATGTTAATCGGGTCTTGATTCGCTTGACGCTGCTG”: the binding signal in the assay with GST-Ap-NF-kB RHD is 5.15 z-score; in assay [1], 3.81 z-score; in assay [2], 4.61 z-score; in the assay with GST-Co-NF-kB it was 5.29 z-score; with GST-Dm-Relish it was 4.4 z-score; in the assay with GST-Aq-NF-kB, 4.66 z-score. Besides, the binding signal with GST-Hu-p50 came out at 3.74 z-score.
As for “CCGATTAACATCAGAGACCCCCCTGATGTTAATCGGGTCTTGATTCGCTTGACGCTGCTG”, the binding signal with GST-Ap-NF-kB RHD is 4.3 z-score; in assay [1], 3.27 z-score; in assay [2], 2.81 z-score; in the assay with GST-Co-NF-kB it was 2.4 z-score; with GST-Dm-Relish, 5.26 z-score; in the assay with GST-Aq-NF-kB, 3.97 z-score. In addition, in the assay with GST-Hu-p50, the binding signal was determined as 3.87 z-score.
Regarding “CCGATTAACATCAATATTCCCCCTGATGTTAATCGGGTCTTGATTCGCTTGACGCTGCTG”, the binding signal came to 8.39 z-score with GST-Ap-NF-kB RHD; 9.05 z-score in assay [1]; 10 z-score in assay [2]; 10.4 z-score with GST-Co-NF-kB; 6.05 z-score in the assay with GST-Dm-Relish; 7.05 z-score in the assay with GST-Aq-NF-kB. The same sequence had a binding signal with GST-Hu-p50 of 7.24 z-score.
Turning to “CCGATTAACATCAAATTCCCCCATGATGTTAATCGGGTCTTGATTCGCTTGACGCTGCTG”, the binding signal was determined as 8.6 z-score in the assay with GST-Ap-NF-kB RHD; 8.92 z-score in assay [1]; 9.99 z-score in assay [2]; 9.97 z-score with GST-Co-NF-kB; 7.71 z-score with GST-Dm-Relish; 6.9 z-score in the assay with GST-Aq-NF-kB. For the same sequence, the binding signal with GST-Hu-p50 was 7.09 z-score.
For “CCGATTAACATCAGGGGACTCACTGATGTTAATCGGGTCTTGATTCGCTTGACGCTGCTG”, the binding signal was found to be 5.12 z-score in the assay with GST-Ap-NF-kB RHD; 4.13 z-score in assay [1]; 4.07 z-score in assay [2]; 3.05 z-score in the assay with GST-Co-NF-kB; 8.85 z-score with GST-Dm-Relish; 4.46 z-score with GST-Aq-NF-kB. In the assay with GST-Hu-p50, this sequence showed a binding signal of 4.32 z-score.
With “CCGATTAACATCAGGGGGGACCCTGATGTTAATCGGGTCTTGATTCGCTTGACGCTGCTG”, the binding signal in the assay with GST-Ap-NF-kB RHD is 6.34 z-score; in assay [1] it was 4.19 z-score; in assay [2], 3.73 z-score; in the assay with GST-Co-NF-kB it was 4.11 z-score; in the assay with GST-Dm-Relish, 6.14 z-score; with GST-Aq-NF-kB, 5.92 z-score. Moreover, in the assay with GST-Hu-p50, the binding signal worked out at 4.27 z-score.
